The entries come from a sample that favours hits as a whole.
NOMO-1 viab: STK33 inhibitor candidate reducing NOMO-1 cell viability | NOMO-1 AML viability, CellTiter-Glo luminescence, 72 h | inhibition, % (concentration not given with the values) | 37,000 compounds, 7.5% hits | AID 2330; in the data active means inhibition above about 80%
STK33 inh: inhibitors of human STK33 kinase; Q9BYT3; ADP-Glo luminescence, MBP substrate; inhibition, % at 12.5 µM; 27,000 compounds, 0.44% hits; in the data active means inhibition above about 20%
Target sequence (Q9BYT3 whole entry, looked up): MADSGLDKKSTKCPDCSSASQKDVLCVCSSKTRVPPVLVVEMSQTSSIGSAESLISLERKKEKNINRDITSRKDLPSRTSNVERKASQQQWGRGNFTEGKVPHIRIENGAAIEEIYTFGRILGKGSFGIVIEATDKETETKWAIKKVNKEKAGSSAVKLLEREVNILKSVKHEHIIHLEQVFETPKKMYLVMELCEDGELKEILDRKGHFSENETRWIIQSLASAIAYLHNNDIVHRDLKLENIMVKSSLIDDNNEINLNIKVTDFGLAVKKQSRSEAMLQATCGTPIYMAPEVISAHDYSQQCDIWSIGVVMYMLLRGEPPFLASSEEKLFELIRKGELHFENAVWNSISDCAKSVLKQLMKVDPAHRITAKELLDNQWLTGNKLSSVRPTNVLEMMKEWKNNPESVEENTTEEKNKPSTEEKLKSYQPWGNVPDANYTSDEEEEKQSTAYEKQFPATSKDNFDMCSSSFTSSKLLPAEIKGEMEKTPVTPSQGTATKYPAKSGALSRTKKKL
PD-1 reversal: reversal of PD-1 mediated T-cell inhibition | activation, % (test concentration not listed) | 29,000 tested, under 10 active | AID 2316 | primary human CD4 T cells, PD-L1 beads, CellTiter-Glo 96 h; call rule not given here
Numbers stand for hits; . = inactive; ? = inconclusive; / = no result given.

SMILES	NOMO-1 viab	STK33 inh	PD-1 reversal
CCCCN1C(=O)C(O)(CC(=O)c2ccco2)c2cc(Br)ccc21 (stereo not given)	113	.	/
COc1ccc(OC)c(Nc2ncnc3c2cnn3-c2ccccc2)c1	.	.	.
COc1ccc(S(=O)(=O)Nc2ccc3c(c2)C(=O)N([C@H](C)CO)C[C@H](C)[C@@H](CN(C)Cc2ccc(Oc4ccccc4)cc2)O3)cc1	.	/	.
C[C@@H]1CN([C@@H](C)CO)C(=O)c2cc(NC(=O)Cc3ccccc3)ccc2O[C@@H]1CN(C)Cc1ccc(C(=O)Nc2ccccc2N)cc1	109	/	.
Cc1c(Cl)cccc1N(CC(=O)O)S(=O)(=O)c1ccccc1	.	.	.
COc1cc(O)c(C(=O)/C=C/c2ccc(O)c(OC)c2)c(OC)c1	.	51	/
CC1CC(NC(=S)NCc2csc3ccccc23)CC(C)(C)C1 (stereo not given)	109	/	.
Cc1noc(C)c1S(=O)(=O)Nc1ccc2c(c1)C(=O)N([C@H](C)CO)C[C@H](C)[C@@H](CN(C)C(=O)Nc1ccc(C(F)(F)F)cc1)OCCCC[C@@H](C)O2	114.9	.	.
Cc1ccccc1NC(=O)CSc1nnc(-c2ccc(C(C)(C)C)cc2)n1C	.	.	.
O=C(CCN1C(=O)C2C3C=CC(C3)C2C1=O)Nc1cccc2ccccc12 (stereo not given)	.	.	.
Cc1ccc(NC(=O)CSc2nc(C)cc(-c3ccc(Cl)cc3)n2)cc1	.	.	.
COc1ccc(CCNC(=S)NCCc2ccccc2)cc1OC	.	/	.
C[C@H]1CN([C@@H](C)CO)C(=O)c2cccc(NC(=O)C3CC3)c2O[C@@H]1CN(C)Cc1ccc2c(c1)OCO2	.	/	/
CC(=O)c1cccc(NC(=O)NCc2cc(C)n(C)n2)c1	.	.	.
COc1ccc(-n2ncc(NC(=O)N3CCOCC3)c2C)cc1	.	/	.
Cc1ccc(-c2noc(CSc3nc(C)c(C)c(=O)[nH]3)n2)cc1	.	.	.
C[C@@H]1CN([C@@H](C)CO)C(=O)c2cc(NC(=O)Cc3ccccc3)ccc2O[C@@H]1CN(C)Cc1ccc(-c2ccccc2)cc1	.	.	.
Cc1noc(COc2ccccc2)c1C(=O)Sc1ccc(F)cc1F	123	/	.
CN(C(=O)c1cn(C)c(=O)cc1C(F)(F)F)c1ccc(Cl)c(Cl)c1	.	/	.
C[C@@H]1CCCCO[C@@H](CN(C)Cc2ccc(C(=O)Nc3ccccc3N)cc2)[C@@H](C)CN([C@H](C)CO)C(=O)c2cc(NC(=O)CCC(F)(F)F)ccc2O1	127.2	/	.
Nc1nnc(SC/C=C/CSc2nnc(N)s2)s1	.	.	.
Cc1ccccc1NC(=O)CSc1ncnc2scc(-c3ccc(Cl)cc3)c12	.	.	.
Cc1nc([N+](=O)[O-])c(Sc2nc3ccccc3[nH]2)n1Cc1ccccc1	101	.	.
COc1cccc(NC(=O)CSc2nnc(-c3cccc(OC)c3)n2-c2ccc(Cl)cc2)c1	.	.	.
CC(=O)c1ccc(NC(=O)CNS(=O)(=O)c2cccc(Cl)c2)cc1	.	.	.
SMILES	NOMO-1 viab	STK33 inh	PD-1 reversal
C[C@@H]1CN([C@@H](C)CO)C(=O)c2cc(NC(=O)Nc3ccc(C(F)(F)F)cc3)ccc2O[C@@H]1CN(C)Cc1ccc(C(F)(F)F)cc1	118	.	.
Cc1noc(C)c1NC(=O)Nc1ccc2c(c1)CC(=O)N([C@@H](C)CO)C[C@H](C)[C@H](CN(C)Cc1ccc(Cl)c(Cl)c1)O2	114.2	.	.
CC(C)NC(=O)Nc1cccc2c1O[C@@H](CN(C)Cc1ccc(C(=O)Nc3ccccc3N)cc1)[C@@H](C)CN([C@H](C)CO)C2=O	.	/	.
Cc1ccnc(SCC(=O)Nc2cccc(C(F)(F)F)c2)n1	.	.	.
COC(=O)CNC(=O)c1cn(-c2ccccc2)nc1-c1cccs1	105	.	.
Nc1cc(OC(=O)c2ccccc2)nn1S(=O)(=O)c1ccccc1	.	.	.
C[C@H]1CN([C@@H](C)CO)C(=O)Cc2cc(NS(=O)(=O)c3ccc(Cl)cc3)ccc2O[C@H]1CN(C)Cc1ccccc1	100.7	/	.
Cc1ccc(C(=O)c2ccc(Oc3ccccc3)cc2)cc1	.	/	.
C/C(=N\O)c1ccc2c(c1)CCO2	.	/	.
COc1ccccc1NC(=O)C1CC(=O)n2c(nc3ccccc32)N1 (stereo not given)	.	.	/
Cc1cc(C(=O)Nc2cccc3c2O[C@H](CN(C)Cc2ccc(Oc4ccccc4)cc2)[C@H](C)CN([C@H](C)CO)C3=O)n(C)n1	.	/	.
CC(C)NC(=O)Nc1ccc2c(c1)CC(=O)N([C@@H](C)CO)C[C@@H](C)[C@@H](CN(C)Cc1ccc(Oc3ccccc3)cc1)O2	89	.	.
CC(=O)O[C@H]1[C@H](Oc2ccccc2COC(=O)C2(O)C=CCCC2=O)O[C@H](CO)[C@@H](O)[C@@H]1O (stereo not given in full)	.	.	.
COc1ccc(OC)c(NC(=O)c2c(NC(=O)c3ccccc3)sc3c2CCC(C)C3)c1 (stereo not given)	.	.	/
C[C@H](CO)N1C[C@H](C)[C@H](CN(C)Cc2ccc(-c3ccccc3)cc2)Oc2c(NC(=O)C3CC3)cccc2C1=O	.	/	.
O=C(CSc1nc2sc3c(c2c(=O)n1Cc1ccccc1)CCCCC3)c1ccccc1	?	.	.
N#Cc1cnc(SCC(=O)NC(=O)Nc2ccccc2)nc1N	.	/	.
C[C@H](CO)N1C[C@H](C)[C@H](CN(C)Cc2ccncc2)Oc2ccc(NC(=O)Cc3ccccc3)cc2C1=O	98	/	/
COCCNC(=O)c1c(NC(=O)c2ccccc2C)sc2c1CCCC2	.	.	.
COC(=O)C1=C(C)NC2=C(C(=O)c3ccccc32)C1c1ccc(OCc2cccc([N+](=O)[O-])c2)cc1 (stereo not given)	/	.	/
O=C(CCc1ccc(O)cc1)CC(O)CCc1ccc(O)c(O)c1 (stereo not given)	85.3	.	.
Cc1ccc(S(=O)(=O)Nc2ccc3c(c2)CC(=O)N([C@H](C)CO)C[C@H](C)[C@H](CN(C)Cc2ccc(Cl)c(Cl)c2)O3)cc1	100	.	/
Cc1ccc(-c2csc3nc4c5ccccc5c(NCCCN5CCOCC5)nn4c(=O)c23)cc1	114	.	.
O=S(=O)(NCc1nc2ccccc2[nH]1)c1ccc(Cl)c(Cl)c1	/	.	/
C[C@@H]1CN([C@H](C)CO)C(=O)c2cc(NC(=O)Cc3ccccc3)ccc2O[C@H]1CN(C)Cc1ccc(-c2ccccc2)cc1	117	.	.
COc1ccc2c(c1)c(C(=O)ON1C(=O)CCC1=O)c(C)n2C1CC1	.	/	.
C[C@@H]1CN([C@@H](C)CO)C(=O)Cc2cc(NC(=O)CCC(F)(F)F)ccc2O[C@@H]1CN(C)S(=O)(=O)c1ccc(F)cc1	.	.	.
COC(=O)c1c(N)n(CCc2ccccc2)c2nc3ccccc3nc12	.	/	.
Cc1sc2nc3c4ccccc4c(NCCO)nn3c(=O)c2c1C	.	/	.
Cc1coc(C)c1C(=O)CC1(O)C(=O)Nc2ccc(Br)cc21 (stereo not given)	.	.	/
